From PubChem BioAssay
CD40 NFkB inh: inhibitors of CD40-induced NF-kB signaling, primary screen, BL2 cells, luciferase reporter, single point; CD40L-induced, 4 h; inhibition, % at 10 µM; hit rate 0.94% among 83,000; AID 1053188, 2014;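 active = mean inhibition of at least 50% with a set share of replicates also reaching that level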
Each line names hits and unclear results; the compound was inactive in the other large screens; [ ] = another dose, or the depositor's remark. The full list was thinned out, with hits kept by preference.

COc1ccc(C(=O)/C=C/C(=O)N(CC(=O)NC2CCCCC2)Cc2ccccc2)c(O)c1	CD40 NFkB inh 104.7
Cc1cc(SCC(=O)NC2(C#N)CCCCC2)nc2c(C)cccc12	none
Cc1ccc(S(=O)(=O)CCC(=O)NCCC2=CCCCC2)cc1	CD40 NFkB inh 48
CC1Cc2ccccc2N1C(=O)c1cnc2n(c1=O)CCS2 (centres undefined)	none
C/C=C/c1cnc2c(c1)C(=O)N([C@@H](C)CO)C[C@@H](C)[C@@H](CN(C)C(=O)Nc1cccc(OC)c1)O2	none
CCC(C)NC(=O)C1(NC(=O)Nc2ccccc2)CCCCC1 (centres undefined)	none
O=C(Cc1ccccc1)N1CC[C@@H]2[C@H]1c1cc(C#Cc3cccc(F)c3)ccc1N[C@@H]2CO	CD40 NFkB inh 82[25 µM]
O=C(O)CCN1C(=O)/C(=C\c2ccncc2)SC1=S	none
COc1cccc(/C=N/NC(=O)N/N=C/c2cccc(OC)c2O)c1O	none
O=C1CC(c2ccco2)Sc2nc3ccccc3n21 (centres undefined)	none
Nc1nc2ccccc2cc1-c1cccs1	none
CCOC(=O)C1CCN(S(=O)(=O)CCNC(=O)c2cccc(OC)c2)CC1	none
CC(=NNC(=S)N1CC2CCC(CC2)C1)c1cccc(C)n1	none
Cc1ccc(C)c(C(=O)NCCN(C)C)c1	none
O=C(CCCc1ccccc1)NCc1cn2ccsc2n1	none
O=S(=O)(c1cccc2cccnc12)N1CCN(c2ccccc2)CC1	none
C[C@@H]1CN([C@H](C)CO)C(=O)c2cc(NS(=O)(=O)c3ccc(F)cc3)ccc2O[C@H]1CN(C)Cc1ccc(C(F)(F)F)cc1	none
N#C[C@@H]1[C@@H](c2ccc(C#Cc3ccccc3F)cc2)[C@H](CO)N1C(=O)C1CCCC1	none
O=C(CCC(=O)c1cccs1)NNC(=O)c1cccc(Cl)c1	none
COc1cccc(CN2C[C@@H]3N[C@H](C2)C3c2ccc(-c3ccncc3)cc2)c1 (some centres undefined)	none
CC12CN(C(=O)c3ccccc3)C3(C#N)CC1CCC23C (centres undefined)	none
CNC(=O)Nc1ccc(S(N)(=O)=O)cc1	none
c1ccc(CCCc2nc(-c3cccnc3)no2)cc1	none
CCOC(=O)N1CCN(C(=O)COC(=O)c2cccc(C)c2[N+](=O)[O-])CC1	none
Cc1cc(NS(=O)(=O)c2ccc(NC(=O)Cc3ccc(Cl)c(Cl)c3)cc2)no1	none
CCOC(=O)C1CCN(c2ccc(-c3cccs3)nn2)CC1	CD40 NFkB inh 57.3
COc1cc(/C=N/n2cnnc2)ccc1OC(=O)c1cccnc1	none
C[C@H](CO)N1C[C@H](C)[C@H](CN(C)Cc2ccc(Oc3ccccc3)cc2)OCc2ccccc2-c2ccccc2C1=O	CD40 NFkB inh 57[25 µM]
O=C(c1ccc(Nc2nccc(-c3cc4ccccc4s3)n2)cc1)N1CCC(N2CCCC2)CC1	CD40 NFkB inh 68.3[25 µM]
O=C(Cc1cccnc1)N1CC(=O)N2[C@H](CO)[C@@H](c3ccc(C4=CCCCC4)cc3)[C@H]2C1	none
CN(C)C(=O)C(CCN1CCC(O)(c2ccc(Cl)cc2)CC1)(c1ccccc1)c1ccccc1	CD40 NFkB inh 50
Clc1ccc(/C=C\c2nccc3c2[nH]c2ccccc23)cc1	none
O=C1CCSc2ccc(Cl)cc2N1Cc1ccccc1	none
O=C(Nc1ccc(C(F)(F)F)cc1)N[C@H]1C=C[C@@H](CC(=O)N2CCCCC2)O[C@@H]1CO	none
C/C=C/c1ccccc1[C@@H]1[C@H](C#N)N(C(C)=O)[C@H]1CO	none
CC(=NNC(=S)N1CCC1)c1ccccn1	CD40 NFkB inh 97
N#C/C(=C\c1ccc(O)c(O)c1)C(=O)NCCCc1ccccc1	none
O=C(CCn1c(=O)oc2ccccc21)NCc1ccco1	none
C[C@@H]1CN([C@@H](C)CO)C(=O)c2cc(NC(=O)Cc3cn(C)c4ccccc34)ccc2O[C@@H]1CN(C)Cc1ccc2c(c1)OCO2	none
c1ccc(CCc2nn3c(-c4ccncc4)nnc3s2)cc1	none
COc1ccc(-c2ccc(NC(=O)c3ccco3)cc2)nn1	CD40 NFkB inh 82.4
COc1cc2c(cc1OC)C(=O)C(Br)CC2 (centres undefined)	CD40 NFkB inh 100
COC(=O)CCCSc1nccn1-c1ccccc1	none
C[C@H](CO)N1C[C@H](C)[C@H](CN(C)Cc2ccc(-c3ccccc3)cc2)OCc2ccccc2-c2ccccc2C1=O	none
CC(C)OC(=O)N(C)C[C@@H]1OCc2ccccc2-c2c(n(C)c3ccccc23)C(=O)N([C@@H](C)CO)C[C@@H]1C	none
O=C(Nc1ccno1)Nc1ccc(Cl)cc1Cl	none
N#C[C@H]1[C@@H](c2ccc(-c3cccc(F)c3)cc2)[C@H](CO)N1C(=O)c1cccnc1	none
Cc1ccc(S(=O)(=O)N2CCOCC2)cc1NC(=O)C1CC(=O)N(c2ccc3c(c2)OCCO3)C1 (centres undefined)	none
Cc1noc(C)c1S(=O)(=O)Nc1ccc2c(c1)CC(=O)N([C@@H](C)CO)C[C@@H](C)[C@@H](CN(C)Cc1ccc(Oc3ccccc3)cc1)O2	CD40 NFkB inh 73.9[25 µM]
COc1ccc(-c2ccc(C3[C@@H]4CN(Cc5cccc(OC)c5)C[C@H]3N4)cc2)cc1 (some centres undefined)	none
C/C(=N/NC(=O)c1ccccn1)c1ccco1	none
COc1ccc(CC(=O)N/N=C/c2cccs2)cc1OC	none
O=C1OC(c2ccc3ccccc3c2O)(c2ccc3ccccc3c2O)c2ccccc21	none
Cc1ccc(S(=O)(=O)NCC(=O)OC(C)C(=O)NCc2ccc3c(c2)OCO3)cc1 (centres undefined)	none
Cc1cccc(S(=O)(=O)N(C)C[C@H]2OCc3ccccc3-c3c(n(C)c4ccccc34)C(=O)N([C@@H](C)CO)C[C@H]2C)c1	none
NC(=O)c1ccc(C23CC4CC(CC(C4)C2)C3)o1	none
COc1cccc(CNC(=O)C2(C)Oc3ccccc3NC2=O)c1 (centres undefined)	none
CN1C(=O)c2ccccc2C(O)c2ccccc21 (centres undefined)	none
O=C(O)C1C2C=CC(C3CC23)C1C(=O)NCCc1ccccc1 (centres undefined)	none
CCN1CCN(C(=O)CN(C)S(=O)(=O)c2ccc(Cl)cc2)CC1	none
Cc1cc(Br)c(OCc2ccc(C(=O)N/N=C/c3ccc[nH]3)cc2)c(Br)c1	CD40 NFkB inh 75
O=C(C[C@@H]1C[C@H]2c3cc(NC(=O)C4CCC4)ccc3O[C@H]2[C@H](CO)O1)NCc1ccc(Cl)cc1	none
COc1ccc(/C=C2/CCC(CN3CCOCC3)C2=O)cc1 (centres undefined)	CD40 NFkB inh 74
CC(C)NCC(O)COC1CCC(C(C)(C)C)CC1 (centres undefined)	none
O=C(C[C@H]1CC[C@H]2[C@@H](COC[C@H](O)CN2Cc2ccc(C(F)(F)F)cc2)O1)N1CCc2ccccc2C1	none
COc1ccc(NC(=O)N2C[C@@H]3N[C@H](C2)C3c2ccc(-c3cccc(OC)c3)cc2)cc1 (some centres undefined)	none
O=C1c2cccc3cccc(c23)C(=O)N1c1nccs1	none
O=C1NNC(=O)C1c1ccccc1	none
COc1ccc(C(=O)O/N=C(/C)c2cccs2)cc1	CD40 NFkB inh 58.6
COc1cccc(-c2ccc3c(c2)[C@H]2[C@H](CCN2C(=O)CN2CCOCC2)[C@@H](CO)N3)c1	none
Oc1ccccc1-c1cc(-c2ccc3c(c2)OCCO3)n[nH]1	CD40 NFkB inh 54
O=C(CCCN1C(=O)/C(=C\c2cccs2)SC1=S)Nc1ccccc1O	none
COc1cccc(C#Cc2ccc([C@@H]3[C@@H](C#N)N(C(=O)c4ccccn4)[C@H]3CO)cc2)c1	none
Cc1cc(C)n2nc(C(=O)OCC(=O)NNC(=O)c3ccc(Cl)cc3)nc2n1	none
COc1cccc(C#Cc2ccc([C@H]3[C@@H](C#N)N(C(=O)c4ccccn4)[C@@H]3CO)cc2)c1	CD40 NFkB inh 53.4[25 µM]
COc1ccc(S(=O)(=O)N(C)C[C@H]2Oc3ccc(NC(=O)Nc4ccc(C(F)(F)F)cc4)cc3C(=O)N([C@@H](C)CO)C[C@@H]2C)cc1	CD40 NFkB inh 74[25 µM]
O=C(COC(=O)c1ccc(S(=O)(=O)N2CCOCC2)cc1)NCc1ccccc1	none
